PubChem BioAssay (NCI)
Compounds without any hit were thinned out: in the full panel of roughly 83,000, 20% have a hit.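 In brief: 96-well plates, 48 h treatment, single concentration, percent growth endpoint.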 Values without a mark were called inactive. Calls of active or inactive are those of the source. The calls were made as follows: active = growth percent below 10; inactive = the rest.

What was measured:
Assay in all cases: NCI-60 one-dose screen, 48 h (100 = growth as untreated, 0 = no growth, -100 = all killed)
Details in all cases: 10 µM unless noted
[1] = system: NCI-H23 lung
[2] = system: NCI-H226 lung
[3] = system: NCI-H322M lung
[4] = system: HOP-62 NSCLC
[5] = system: NCI-H460 lung
[6] = system: HOP-92 NSCLC
[7] = system: NCI-H522 lung
[8] = system: A549/ATCC NSCLC
[9] = system: 786-0 renal
[10] = system: COLO 205 colon

Row | SMILES | growth [1] | growth [2] | growth [3] | growth [4] | growth [5] | growth [6] | growth [7] | growth [8] | growth [9] | growth [10]
1 | CC(C)CC(=O)Nc1n[nH]c2c1CN(C(=O)C1CCN(C)CC1)C2(C)C | 0.542% (active) | 7.08% (active) | 24.4% | -14.3% (active) | 7.12% (active) | -3.08% (active) | -27.9% (active) | 7.25% (active) | 3.99% (active) | -76.4% (active)
2 | Cc1nc(Nc2n[nH]c3c2CN(C(=O)N[C@H](CN(C)C)c2ccccc2)C3(C)C)c2sccc2n1 | -22.8% (active) | -25.2% (active) | -19.1% (active) | -46.5% (active) | -42.8% (active) | -62.4% (active) | -45% (active) | 0.0643% (active) | -15% (active) | -88.6% (active)
3 | CCN(CC)CCN1C(=O)c2cccc3c(-c4ccc5c(c4)ncn5C4CCCCC4)ccc(c23)C1=O | 20.2% | -29.9% (active) | 43.2% | 8.72% (active) | -30.9% (active) | -7.68% (active) | 21.3% | 18.8% | -46.1% (active) | -20.4% (active)
4 | O=C1CC(c2cccc(F)c2)c2c(n[nH]c2-c2ccc(Cl)cc2)N1 (stereo not given) | 80.4% | 80.7% | 81.9% | 65.7% | 106% | 83.6% | 61.5% | 61.4% | 89.7% | 104%
5 | CCn1c(-c2nonc2N)nc2c(C#CC(C)(C)O)ncc(OC[C@H]3CCCNC3)c21 | 78.7% | 113% | 75.2% | 73% | 56.6% | 178% | 12.7% | 87.8% | 26.7% | 38.2%
6 | Cc1ccc2oc(=O)cc(-c3cc(-c4cc5ccccc5oc4=O)nc(N)c3C#N)c2c1 | 62.7% | 93.3% | 72.8% | 35.9% | 27% | 40.1% | 87.6% | 54.8% | 15.6% | 80.2%
7 | CC(=Nc1ccccc1)C1=C(O)C(Cc2ccc(O)cc2)NC1=O (stereo not given) | 2.24% (active) | 15.5% | 39.6% | 19.8% | 4.41% (active) | -10.1% (active) | -27.1% (active) | -27.7% (active) | 9.29% (active) | -71% (active)
8 | CS(=O)(=O)N1CCc2c(-c3cnc(N)nc3)nc(N3CCOCC3)nc21 | 22.9% | 5.8% (active) | -12.9% (active) | 4.78% (active) | 10% | -22.5% (active) | 10.5% | -0.665% (active) | -13.7% (active) | -6.6% (active)
9 | CN(C)C[C@@H]1CCn2cc(c3ccccc32)C2=C(C(=O)NC2=O)c2cn(c3ccccc23)CCO1 | -15.7% (active) | -12.5% (active) | 32.2% | -67.9% (active) | -70.6% (active) | 46.1% | -23.1% (active) | -12.4% (active) | -69.9% (active) | -53.8% (active)
10 | O=C(Cc1ccc(-c2ccc(OCCN3CCOCC3)cc2)cn1)NCc1ccccc1 | 29% | 48.8% | 33.1% | -3.09% (active) | 2.01% (active) | 27.6% | -5.77% (active) | 4.91% (active) | 24.2% | -65.3% (active)
11 | O=C(c1ccccc1)C(c1ccccc1)N1CCOCC1 (stereo not given) | 96.9% | 94.8% | 105% | 94.7% | 103% | 103% | 90.4% | 90.2% | 104% | 109%
12 | CC(=O)OCCC/C(=C\c1ccc2ccccc2c1)[N+](=O)[O-] | -42.3% (active) | -23% (active) | 83.2% | -27.5% (active) | 64.3% | -90.5% (active) | -80.3% (active) | -72.3% (active) | -93.4% (active) | -77.9% (active)
13 | CC1(O)CC(c2nc(-c3ccc4ccc(-c5ccccc5)nc4c3)c3c(N)nccn23)C1 (stereo not given) | 33.9% | 36.1% | 0.394% (active) | 28.6% | 25.2% | -13.2% (active) | 31.3% | 33.5% | 43.8% | -22.2% (active)
14 | COc1ccc2c(c1OC)C(=O)O[C@@H]2[C@H]1c2c(c(C#CC#Cc3ccc(F)c(F)c3)c3c(c2OC)OCO3)CCN1C | 90.3% | 95.1% | 88.8% | 68% | 103% | 82.3% | 86.5% | 67.8% | 93% | 84.7%
15 | CC/C(=C(\c1ccc(OCCN2CCCCCCC2)cc1)c1ccc(OC(=O)C2CCCCC2)cc1)c1ccc(Cl)cc1 | 99.4% | 100% | 80.9% | 102% | 106% | 90.3% | 89.4% | 104% | 104% | 123%
16 | O=C(CNc1nc2ccccc2s1)Nc1ccc(-c2nc3ccccc3s2)cc1 | 88.9% | 92.4% | 92.3% | 104% | 99.8% | 99.8% | 91.2% | 100% | 102% | 112%
17 | COc1cnc2c(c1)C(=O)c1c-2n(CCCNC2=NCCS2)c(=O)c2cc(Cl)ccc12 | -52.4% (active) | 46.9% | -43.9% (active) | -78.9% (active) | -80.3% (active) | 77.6% | -64.7% (active) | -89.6% (active) | -96.7% (active) | -74.3% (active)
18 | Cc1ccc(NC(=O)c2ccc(CN3CC[C@H](N(C)C)C3)c(C(F)(F)F)c2)cc1Nc1nccc(-c2cncnc2)n1 | 13.2% | 12.9% | 26.2% | -0.939% (active) | 4.17% (active) | -84.7% (active) | -29.7% (active) | 1.73% (active) | -54.7% (active) | -55.5% (active)
19 | COc1ccc(F)c(F)c1C(=O)c1cnc(NC2CCN(S(C)(=O)=O)CC2)nc1N | -36.5% (active) | 3.23% (active) | 2.76% (active) | -24.7% (active) | 3.3% (active) | -8.59% (active) | -29.5% (active) | 3.28% (active) | 14.4% | -79.7% (active)
20 | CCN(CCCOc1ccc2c(Nc3cc(CC(=O)Nc4cccc(F)c4)[nH]n3)ncnc2c1)CCOP(=O)(O)O | 73.4% | 93.8% | 68.5% | 56.7% | 45% | 87.6% | 44% | 44.1% | 86.5% | -7.95% (active)
21 | Cc1[nH]n(C(N)=S)c(=O)c1N=Nc1ccc(S(=O)(=O)Nc2ccncn2)cc1 | 102% | 93.4% | 128% | 103% | 100% | 16.4% | 99.7% | 101% | 103% | 112%
22 | Cc1ccc(NC(=O)Nc2ccc(Nc3ncnc4sc5c(c34)CCOC5)cc2)cc1Cl | 99.9% | 94.9% | 103% | 74.6% | 108% | 91.6% | 60.9% | 85.8% | 110% | 102%
23 | CCOc1cc2ncc(C#N)c(Nc3ccc(F)c(Cl)c3)c2cc1NC(=O)/C=C/CN(C)C | -28.5% (active) | -56.5% (active) | 0.98% (active) | -27.7% (active) | -44% (active) | -30% (active) | -57.5% (active) | -30.6% (active) | -68.5% (active) | -83.2% (active)
24 | CC1(C)NC(=O)c2[nH]c3c(Cl)c(Cl)ccc3c2C1C#N (stereo not given) | 75.8% | 53.9% | 90.5% | 82.5% | 88.7% | 54.3% | 67.8% | 80.1% | 82.6% | 92.3%
25 | CC1(/C=N/NC(N)=S)NC(=O)NC1=O (stereo not given) | 98% | 95.1% | 107% | 78.5% | 105% | 92.5% | 71.2% | 72.4% | 105% | 98.7%
26 | FC(F)(F)c1ccc(CNc2ccc(Cc3c[nH]c4ncc(Cl)cc34)cn2)cn1 | 23.7% | 9.04% (active) | 33.2% | 23.1% | 44.5% | 37.7% | 9.44% (active) | 5.16% (active) | -49.3% (active) | -72.4% (active)
